Values joined by “and” are separate entries in the source; they are usually repeats but may differ in a detail not shown here. Identical values can stand only once. Results filed as inconclusive are left out. Entries that show only a call come without a potency. Some compounds were tested as several samples or in several runs, with calls that do not always agree. A number with no mark means an inactive call. Active and inactive are the calls of the source. Calls come from the whole dose curve; as a rule, active = well fitted curve in the direction sought with a large enough effect; inconclusive = small, poorly fitted or top-dose-only effect, or another doubt; inactive = no such curve, though single readings can be large; an effect the other way counts as inactive or inconclusive.
Experiments:
[1] = tested on: HEK293; assay: Cytotoxic Profiling of Annotated Libraries Using Quantitative High-Throughput Screening (AID 1296008); conditions: Five cell lines viability, CellTiter-Glo ATP luminescence, 48-72 h; max response: stronger effect = lower value; note: nearly all actives have a fitted effect of over 60% in size; note: potency is the fitted concentration of half-maximal effect
How it was run: (§1)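 Compounds were pin-transferred onto cells and incubated 48 or 72 hr at 37 degree Celsius, 95% humidity. CellTiter-Glo was added, plates sat 10 min at room temperature, then ATP-coupled luminescence was imaged as the viability read-out.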

[2] = tested on: HaCat; assay: as above; conditions: Five cell lines viability, CellTiter-Glo ATP luminescence, 48-72 h; max response: stronger effect = lower value
How it was run: as §1

[3] = tested on: NIH3T3; assay: as above; conditions: Five cell lines viability, CellTiter-Glo ATP luminescence, 48-72 h; max response: stronger effect = lower value
How it was run: as §1

[4] = tested on: HACAT; assay: qHTS assay to identify novel small-molecules to repurpose for Merkel cell carcinoma treatment (AID 1296009); conditions: MCC and control cell lines, CellTiter-Glo viability, 72 h; at 44.8 µM (top of the series) unless noted; note: nearly all actives have a fitted effect of over 60% in size; note: potency is the fitted concentration of half-maximal effect
How it was run: (§2)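 Cells exposed to NPC (8-point) and MIPE (11-point) compound dilutions for 72 hr at 37 degree celsius; viability read by CellTiter-Glo luminescence, normalized to no-cell and DMSO in-plate controls.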

[5] = tested on: MCC-26; assay: as above; conditions: MCC and control cell lines, CellTiter-Glo viability, 72 h; series mostly up to 46 µM
How it was run: as §2

[6] = tested on: WaGa; assay: as above; conditions: MCC and control cell lines, CellTiter-Glo viability, 72 h; series mostly up to 46 µM
How it was run: as §2

[7] = tested on: C33A; assay: Primary qHTS to identify gynecologic anti-cancer compounds using libraries of approved drugs and bioactive compounds (AID 1345084); conditions: Gynecologic cancer cell panel viability, ATPlite luminescence, 48 h; series mostly up to 57.5 µM; note: nearly all actives have a fitted effect of over 55% in size
How it was run: (§3)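 Measured: luminescence after ATPlite addition (15 min, RT). Exposure: 48 h, 37 C, 5% CO2.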

[8] = tested on: CASKI; assay: as above; conditions: Gynecologic cancer cell panel viability, ATPlite luminescence, 48 h; series mostly up to 57.5 µM
How it was run: as §3

[9] = tested on: Es-2; assay: as above; conditions: Gynecologic cancer cell panel viability, ATPlite luminescence, 48 h; series mostly up to 57.5 µM
How it was run: as §3

[10] = tested on: HeLa; assay: as above; conditions: Gynecologic cancer cell panel viability, ATPlite luminescence, 48 h; series mostly up to 57.5 µM
How it was run: as §3

[11] = tested on: Hek293T; assay: as above; conditions: Gynecologic cancer cell panel viability, ATPlite luminescence, 48 h, control line for the selectivity index; series mostly up to 57.5 µM
How it was run: as §3

[12] = tested on: JEG-3; assay: as above; conditions: Gynecologic cancer cell panel viability, ATPlite luminescence, 48 h; series mostly up to 57.5 µM
How it was run: as §3

[13] = tested on: KB-3-1; assay: Cytotoxic Profiling of Annotated Libraries Using Quantitative High-Throughput Screening (AID 1296008); conditions: Five cell lines viability, CellTiter-Glo ATP luminescence, 48-72 h; max response: stronger effect = lower value; note: nearly all actives have a fitted effect of over 60% in size; note: potency is the fitted concentration of half-maximal effect
How it was run: as §1

[14] = tested on: MCC-13; assay: qHTS assay to identify novel small-molecules to repurpose for Merkel cell carcinoma treatment (AID 1296009); conditions: MCC and control cell lines, CellTiter-Glo viability, 72 h; series mostly up to 46 µM; note: nearly all actives have a fitted effect of over 60% in size; note: potency is the fitted concentration of half-maximal effect
How it was run: as §2

[15] = tested on: MKL-1; assay: as above; conditions: MCC and control cell lines, CellTiter-Glo viability, 72 h; series mostly up to 46 µM
How it was run: as §2

[16] = tested on: MKL-2; assay: as above; conditions: MCC and control cell lines, CellTiter-Glo viability, 72 h; series mostly up to 46 µM
How it was run: as §2

[17] = tested on: HEK293T; assay: as above; conditions: MCC and control cell lines, CellTiter-Glo viability, 72 h; at 44.8 µM (top of the series)
How it was run: as §2

[18] = tested on: NIH3T3; assay: as above; conditions: MCC and control cell lines, CellTiter-Glo viability, 72 h; at 44.8 µM (top of the series) unless noted
How it was run: as §2

[19] = tested on: UISO; assay: as above; conditions: MCC and control cell lines, CellTiter-Glo viability, 72 h; series mostly up to 46 µM
How it was run: as §2

## O=C(Nc1ccccc1-c1cn2c(CN3CCNCC3)csc2n1)c1cnc2ccccc2n1
[1]
  Potency: 23.5 µM (active)
[2]
  max response: 4.92%
  outcome: inactive
[3]
  Potency: 29.6 µM (active)
[4]
  outcome: inactive
[5]
  Potency: 33.2 µM (active)
[6]
  Potency: inactive
[7]
  Potency: inactive
[8]
  Potency: inactive
[9]
  Potency: inactive
[10]
  Potency: inactive
[11]
  Potency: inactive
[12]
  Potency: inactive

## CC(=O)Oc1cc2c(s1)CCN(C(C(=O)C1CC1)c1ccccc1F)C2 (centres undefined)
[1]
  Potency: 2.96 µM (active)
[2]
  max response: 0.622%
[13]
  Potency: 4.69 µM (active)
  max response: -10.7%
[14]
  Potency: inactive
[5]
  Potency: inactive
[15]
  Potency: 11.8 µM (active)
[16]
  Potency: 10.5 µM (active)
[6]
  Potency: 10.5 µM (active)
[7]
  Potency: inactive
[8]
  Potency: inactive
[9]
  Potency: inactive
[10]
  Potency: inactive
[11]
  Potency: inactive
[12]
  Potency: inactive

## CCCNC(=O)NS(=O)(=O)c1ccc(Cl)cc1
[1]
  max response: -0.916%
  outcome: inactive
[2]
  max response: -1.01%
  outcome: inactive
[13]
  max response: -1.87% and 8.57%
[3]
  outcome: inactive
[4]
  outcome: inactive
[17]
  outcome: inactive
[14]
  Potency: inactive
[15]
  Potency: inactive
[16]
  Potency: inactive
[18]
  outcome: inactive
[19]
  Potency: inactive
[6]
  Potency: inactive
[7]
  Potency: inactive
[8]
  Potency: inactive
[9]
  Potency: inactive
[10]
  Potency: inactive
[11]
  Potency: inactive
[12]
  Potency: inactive

## Cc1cnc(C(=O)O)c[n+]1[O-]
[1]
  outcome: inactive
[2]
  outcome: inactive
[13]
  max response: 1.54% and 2.87% and -1.62%
  outcome: inactive
[3]
  max response: -3.95%
[4]
  outcome: inactive
[17]
  outcome: inactive
[14]
  Potency: inactive
[5]
  Potency: inactive
[15]
  Potency: inactive
[19]
  Potency: inactive
[6]
  Potency: inactive

## CO[C@H]1C[C@@H]2CC[C@@H](C)[C@@](O)(O2)C(=O)C(=O)N2CCCC[C@@H]2C(=O)O[C@H]([C@@H](C)C[C@@H]2CC[C@H](O)[C@H](OC)C2)CC(=O)[C@H](C)C=C(C)[C@@H](O)[C@@H](OC)C(=O)[C@H](C)C[C@H](C)C=CC=CC=C1C
[1]
  max response: -97.2%
[2]
  outcome: inactive
[13]
  max response: -8.34%
[3]
  outcome: inactive; activator
[4]
  outcome: inactive
[14]
  Potency: inactive
[5]
  Potency: inactive
[18]
  outcome: inactive; activator
[19]
  Potency: inactive

## CCC(CC)[C@H](NC(C)=O)[C@@H]1[C@H](O)[C@@H](C(=O)O)C[C@@H]1N=C(N)N
[1]
  max response: -9.34%
[2]
  outcome: inactive
[13]
  max response: 7.98%
[3]
  outcome: inactive
[4]
  outcome: inactive
[14]
  Potency: inactive
[5]
  Potency: inactive
[15]
  Potency: inactive
[16]
  Potency: inactive
[18]
  outcome: inactive
[19]
  Potency: inactive
[6]
  Potency: inactive

## O=C(OCC#CCSc1nnc(-c2cccc3ccccc23)o1)c1cc2ccccc2s1
[1]
  outcome: inactive
[2]
  max response: -10.9%
[13]
  max response: -5.32%
[3]
  outcome: inactive
[17]
  outcome: inactive
[14]
  Potency: inactive
[5]
  Potency: inactive
[15]
  Potency: inactive
[16]
  Potency: inactive
[18]
  outcome: inactive
[19]
  Potency: inactive
[6]
  Potency: inactive

## COc1ccc2c3c1OC1C[C@@H](O)C=C[C@@]31CCN(C)C2 (some centres undefined)
[1]
  max response: -3.03%
[2]
  outcome: inactive
[13]
  max response: -3.8%
[3]
  max response: 1.03%
[4]
  outcome: inactive
[14]
  Potency: inactive
[5]
  Potency: inactive
[15]
  Potency: inactive
[16]
  Potency: inactive
[19]
  Potency: inactive
[6]
  Potency: inactive

## O=c1cc(-c2cccc3c2Sc2ccccc2S3)oc(N2CCOCC2)c1
[1]
  outcome: inactive
[2]
  max response: -21.6%
[13]
  outcome: inactive
[3]
  outcome: inactive
[17]
  outcome: inactive
[14]
  Potency: inactive
[5]
  Potency: inactive
[15]
  Potency: inactive
[16]
  Potency: inactive
[18]
  outcome: inactive
[19]
  Potency: inactive
[6]
  Potency: inactive

## CC(=O)O[C@]1(C(C)=O)CC[C@@H]2[C@@H]3C[C@H](C)C4=CC(=O)CC[C@]4(C)[C@H]3CC[C@@]21C
[1]
  outcome: inactive
[2]
  outcome: inactive
[13]
  outcome: inactive
[3]
  max response: -6.3%
[4]
  outcome: inactive
[17]
  outcome: inactive
[14]
  Potency: inactive
[5]
  Potency: inactive
[19]
  Potency: inactive

## OC[C@@H](O)[C@H](O)[C@H](O)[C@@H](O)CO
[1]
  outcome: inactive
[2]
  outcome: inactive
[13]
  max response: -5.61% and 12.2%
[3]
  outcome: inactive
[4]
  outcome: inactive
[17]
  outcome: inactive
[14]
  Potency: inactive
[5]
  Potency: inactive
[15]
  Potency: inactive
[16]
  Potency: inactive
[18]
  outcome: inactive
[19]
  Potency: inactive
[6]
  Potency: inactive
[7]
  Potency: inactive
[8]
  Potency: inactive
[9]
  Potency: inactive
[10]
  Potency: inactive
[11]
  Potency: inactive
[12]
  Potency: inactive

## CCOC1OC(=O)C[C@H]1NC(=O)[C@@H]1CCCN1C(=O)[C@@H](NC(=O)c1ccc(N)c(Cl)c1)C(C)(C)C (some centres undefined)
[1]
  max response: -6.79%
[2]
  outcome: inactive
[13]
  outcome: inactive
[3]
  outcome: inactive
[4]
  outcome: inactive
[14]
  Potency: inactive
[5]
  Potency: inactive
[15]
  Potency: inactive
[16]
  Potency: inactive
[18]
  outcome: inactive
[19]
  Potency: inactive

## O=c1ccn([C@@H]2O[C@H](CO)[C@H](O)[C@H]2O)c(=O)[nH]1
[1]
  outcome: inactive
[2]
  outcome: inactive
[13]
  outcome: inactive
[3]
  max response: -5.13%
[4]
  outcome: inactive
[17]
  outcome: inactive
[14]
  Potency: inactive
[5]
  Potency: inactive
[15]
  Potency: inactive
[16]
  Potency: inactive
[19]
  Potency: inactive
[6]
  Potency: inactive

## O=C1Nc2ccc(Cl)cc2C(C#CC2CC2)(C(F)(F)F)O1 (centres undefined)
[1]
  max response: -29.6%
[2]
  outcome: inactive
[13]
  max response: -17.5%
[3]
  max response: -6.53%
[4]
  outcome: inactive
[14]
  Potency: inactive
[5]
  Potency: inactive
[15]
  Potency: inactive
[16]
  Potency: inactive
[19]
  Potency: inactive
[6]
  Potency: inactive

## C[N+]1(C)[C@@H]2CC(OC(=O)[C@H](CO)c3ccccc3)C[C@H]1[C@H]1O[C@@H]12 (some centres undefined)
[1]
  outcome: inactive
[2]
  outcome: inactive
[13]
  max response: 2.27%
[3]
  max response: -3.27%
[4]
  outcome: inactive
[17]
  outcome: inactive
[14]
  Potency: inactive
[15]
  Potency: inactive
[16]
  Potency: inactive
[19]
  Potency: inactive
[6]
  Potency: inactive
